Assay outcomes from PubChem BioAssay.
DT40 TDP1 CPT – qHTS for Inhibitors of human tyrosyl-DNA phosphodiesterase 1 (TDP1): qHTS in cells in presence of CPT | chicken DT40 Tdp1-/-;hTDP1 cells + 20 nM CPT, ATP luminescence, 48 h | Potency, µM (top dose mostly 46.2 µM), for the others: at the top dose activity change, negative = growth inhibition, actives largely listed as inhibitors | 420,000 tested, 12% active; also: potency is read from the fitted curve at half-maximal effect; nearly all actives have a fitted effect of over 55% in size
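Chicken DT40 Tdp1-/- cells complemented with human TDP1, 400 cells/well, exposed to compounds plus 20 nM camptothecin for at least 48 h at 37 C; viability read as ATP content by CellTiter-Glo luminescence.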
IL1B secr inh – qHTS for Inhibitors of Inflammasome Signaling: IL-1-beta AlphaLISA Primary Screen; THP-1 LPS/ATP IL-1B secretion, AlphaLISA, 16 h; hits give low values; activity change, % at 57.5 µM; 360,000 tested, 4.7% active; AID 743279, 2014; in the data active = activity change below about -50%; inconclusive = mostly about -30% to -49%
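THP-1 cells pretreated 1 hr with compounds (up to 57.5 uM final), then stimulated with LPS (250 ng/mL final) plus ATP (1.25 mM final); secreted IL-1B measured by AlphaLISA after 16 hr, decreased signal indicating inhibition.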
Giardia killer – Small Molecules that selectively kill Giardia lamblia: qHTS | 340,000 tested, 0.15% active | activity change, % at 7.66 µM, hits read low | Giardia lamblia trophozoite viability; in the data active = activity change below about -80%; inconclusive = between about -30% and that limit;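 also: parasites exposed to compound for two days anaerobically before the ATP read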
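ATP-content bioluminescence gauges trophozoite survival. Cells (100/well) receive compound and incubate anaerobically for 48 hrs at 37 deg C; detection reagent follows for 15-30 min at room temperature.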
ELG1 DNA repair – qHTS screen for small molecules that inhibit ELG1-dependent DNA repair in human embryonic kidney (HEK293T) cells expressing luciferase-tagged ELG1 | HEK293T ELG1-luciferase reporter, luminescence, 16 h; DNA damage induced by 5-fluorouridine | Potency, µM (highest dose often 46.1 µM), for the others: at the highest dose activity change, negative = inhibition, most hits filed as inhibitors | 330,000 tested, 2.3% active | AID 504467, 2011; also: potency is read from the fitted curve at half-maximal effect; nearly all actives have a fitted effect of over 55% in size
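Overnight (16 hr) co-exposure of 2,000 cells/well to 5-fluorouridine and compound at 37 °C preceded detection. Luciferase was quantified via ONE-Glo luminescence; loss of signal denotes inhibition.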
TDP1 cell noCPT – qHTS for Inhibitors of human tyrosyl-DNA phosphodiesterase 1 (TDP1): qHTS in cells in absence of CPT. AID 686978, 2013. DT40 Tdp1-/- hTDP1 cells, no CPT, ATP luminescence, 48 h. 420,000 tested, 15% active. Potency, µM (series often up to 46.2 µM), for inactives: at the highest dose activity change, negative = growth inhibition, usual class: inhibitors; also: potency is read from the fitted curve at half-maximal effect; nearly all actives have a fitted effect of over 55% in size
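Cells were dispensed at 400 per well, compounds added by pin tool, plates incubated ≥48 hr at 37 °C, then CellTiter-Glo added for 30 min at room temperature before luminescence reading. Line: DT40 Tdp1-/- complemented with hTDP1; camptothecin omitted.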
TDP1 block – qHTS Assay for Inhibitors of Tyrosyl-DNA Phosphodiesterase (TDP1). Potency, µM (doses to about 130 µM), without a hit: top-dose activity change, negative = inhibition, actives largely listed as inhibitors. Tyrosyl-DNA phosphodiesterase 1 (Homo sapiens), Q9NUW8. 350,000 tested, 0.28% active. recombinant TDP1, AlphaScreen DNA substrate cleavage; also: potency is read from the fitted curve at half-maximal effect; nearly all actives have a fitted effect of over 40% in size
Target sequence (Q9NUW8 whole entry, looked up): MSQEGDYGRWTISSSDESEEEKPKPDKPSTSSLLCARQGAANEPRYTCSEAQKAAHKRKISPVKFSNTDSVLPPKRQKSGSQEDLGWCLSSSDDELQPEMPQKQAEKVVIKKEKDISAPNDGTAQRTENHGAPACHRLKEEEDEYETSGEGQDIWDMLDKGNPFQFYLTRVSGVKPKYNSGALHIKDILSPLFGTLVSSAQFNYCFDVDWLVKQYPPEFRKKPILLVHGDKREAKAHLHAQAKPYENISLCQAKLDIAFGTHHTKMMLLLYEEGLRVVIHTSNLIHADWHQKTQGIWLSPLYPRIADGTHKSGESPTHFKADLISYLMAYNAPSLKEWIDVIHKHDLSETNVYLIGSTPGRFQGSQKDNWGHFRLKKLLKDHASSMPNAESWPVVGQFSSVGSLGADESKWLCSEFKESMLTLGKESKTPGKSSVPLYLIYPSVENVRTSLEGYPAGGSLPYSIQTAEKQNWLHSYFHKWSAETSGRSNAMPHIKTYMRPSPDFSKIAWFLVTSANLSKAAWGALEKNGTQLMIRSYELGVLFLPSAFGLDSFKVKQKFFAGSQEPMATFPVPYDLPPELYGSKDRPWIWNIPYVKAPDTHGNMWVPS
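Recombinant E. coli-expressed Tdp1 (1 nM) preincubated with compound 15 min at RT, then 5'-biotin/3'-phosphotyrosine-FITC DNA substrate (15 nM) added for 5 min. AlphaScreen beads (10 ug/ml) added, 10 min RT; tyrosine-FITC cleavage read as signal loss.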
* marks the source's active call; other numbers are inactive results; [ ] = remark or other dose. Rows were chosen to be rich in hits. Some 19% of all compounds tested hit in one or more screens of this group. Unless noted, calls follow the shape of the dose curve; as a rule, active = well fitted curve in the direction sought with a large enough effect; inconclusive = small, poorly fitted or top-dose-only effect, or another doubt; inactive = no such curve, though single readings can be large; an effect the other way counts as inactive or inconclusive. % is scaled to controls: 0 for no effect and ±100 for the full control effect.

For O=C(CSc1nc2c([nH]c3ccccc32)c(=O)n1-c1ccccc1)Nc1ccc(Cl)c(Cl)c1 the results were DT40 TDP1 CPT 8.2µM*, TDP1 cell noCPT 10.3µM* and TDP1 block 1.1%.
Screening O=C(NC(=S)NC1C2CC3CC(C2)CC1C3)C12CC3CC(CC(C3)C1)C2 (stereo unspecified) returned DT40 TDP1 CPT inconclusive, IL1B secr inh -7.3, Giardia killer 9.9, ELG1 DNA repair 20.1%, TDP1 cell noCPT 14.6µM* and TDP1 block 4.6%.
`Cc1onc(-c2ccccc2)c1C(=O)N1CCCC1` gave DT40 TDP1 CPT 1.6%, IL1B secr inh -2.3, Giardia killer 28.7, ELG1 DNA repair 9.7%, TDP1 cell noCPT 0.4% and TDP1 block 3.8%.
For COC(=O)C1=C(C)N(Cc2ccc(C)cc2)C(=O)/C1=C\c1ccc(O)c(OC)c1 the results were DT40 TDP1 CPT 2.3%, IL1B secr inh -60.4*, Giardia killer 2.2, ELG1 DNA repair -14.2%, TDP1 cell noCPT -29.4% and TDP1 block 10.8%.
COC(=O)c1c(C)[nH]c(C(=O)/C=C/c2cccc(Cl)c2)c1C was read as DT40 TDP1 CPT inconclusive, IL1B secr inh -64.5*, Giardia killer -4.5, ELG1 DNA repair inconclusive, TDP1 cell noCPT inconclusive and TDP1 block -1.4%.
CCc1cccc(NC(=O)c2cc(S(=O)(=O)N3CCCCC3)ccc2N2CCOCC2)c1 was read as DT40 TDP1 CPT 20.6µM*, IL1B secr inh inconclusive and TDP1 cell noCPT 16.4µM*.
Screening CCOc1ccc(CNC(=O)c2cnc3sc(N(CC)CC)nn3c2=O)cc1OC returned DT40 TDP1 CPT -26.7%, TDP1 cell noCPT inconclusive and TDP1 block 7.1%.
Screening C/C(CC1CC(C)(C)OC1=O)=N\NC(N)=S (stereo unspecified) returned DT40 TDP1 CPT 26.7%, IL1B secr inh 5.4, Giardia killer -17.8, ELG1 DNA repair 9.6%, TDP1 cell noCPT -7.7% and TDP1 block 5.6%.
COCCCNC(=O)C(C#N)c1nc2ccccc2nc1N1CCCC1 (stereo unspecified) was read as DT40 TDP1 CPT -20.0%, IL1B secr inh -5.8, Giardia killer 7.3, ELG1 DNA repair 20.6µM*, TDP1 cell noCPT -28.8% and TDP1 block 8.5%.
For CC(C)CNC(=S)N(CCN(C)C)Cc1cc2cc3c(cc2[nH]c1=O)OCO3 the results were DT40 TDP1 CPT inconclusive, IL1B secr inh inconclusive, Giardia killer 10.7, ELG1 DNA repair -6.8% and TDP1 cell noCPT 5.17µM*.
`Cc1ccc(S(=O)(=O)N2CCN(C(=O)COC(=O)CNC(=O)c3ccc(Cl)cc3Cl)CC2)c(C)c1` gave DT40 TDP1 CPT -1.1%, IL1B secr inh 15.7, Giardia killer -7.3 and TDP1 cell noCPT -13.7%.
O=C(Cn1c(=O)n(-c2ccccc2)c(=O)c2ccc(C(=O)NCc3ccc4c(c3)OCO4)cc21)Nc1ccc(F)c(Cl)c1 was read as DT40 TDP1 CPT inconclusive, TDP1 cell noCPT inconclusive and TDP1 block -2.3%.
`COC(=O)[C@@]12CCCCN1[C@H](c1ccc(-c3ccc(F)cc3)cc1)[C@@H]1C(=O)N(C)C(=O)[C@@H]12` gave DT40 TDP1 CPT 20.6µM*, IL1B secr inh 4.1, Giardia killer 8.5, ELG1 DNA repair -29.0%, TDP1 cell noCPT 13µM* and TDP1 block -0.3%.
Screening CN1C(=O)Cc2cc(S(=O)(=O)CCC(=O)Nc3ccccc3)ccc21 returned DT40 TDP1 CPT 8.2%, TDP1 cell noCPT -1.8% and TDP1 block -2.6%.
Screening CCc1nnc(NC(=O)CC(C)c2ccccc2)s1 (stereo unspecified) returned DT40 TDP1 CPT -5.0%, IL1B secr inh 14.5, Giardia killer 5.9, ELG1 DNA repair 26.3% and TDP1 cell noCPT 6.8%.
Screening Cc1ccc(-c2csc(/C(C#N)=C(\O)CCl)n2)cc1 returned DT40 TDP1 CPT inconclusive, IL1B secr inh -72.8*, Giardia killer 9.4, ELG1 DNA repair inconclusive, TDP1 cell noCPT inconclusive and TDP1 block 2.6%.
Cc1ccc(C(=O)N(C)Cc2ccccc2)cc1S(=O)(=O)N1CCOCC1 was read as DT40 TDP1 CPT 19.4%, IL1B secr inh 0.0, Giardia killer -8.5, ELG1 DNA repair -0.3%, TDP1 cell noCPT -3.0% and TDP1 block 4.1%.
For O=C(NC1CCCCCC1)C1CC(=O)N(c2ccc(Cl)cc2)C1 (stereo unspecified) the results were DT40 TDP1 CPT -0.8%, IL1B secr inh 13.6, Giardia killer -14.8, ELG1 DNA repair -8.9%, TDP1 cell noCPT -9.7% and TDP1 block -2.3%.
For O=C(CSc1nc2ccccc2[nH]1)N1CCN(c2ccccc2)CC1 the results were DT40 TDP1 CPT -16.7%, IL1B secr inh -1.0, Giardia killer -9.1, ELG1 DNA repair 1.9%, TDP1 cell noCPT -6.7% and TDP1 block 9.6%.
For O=C1C=CC(=O)N1c1ccc2c(c1)C(NC(=O)C(F)(F)F)c1ccccc1-2 (stereo unspecified) the results were DT40 TDP1 CPT 1.3µM*, IL1B secr inh -80.6*, Giardia killer -5.5 and TDP1 cell noCPT 1.84µM*.
C[C@@H]1C[C@](C)(C(=O)c2ccco2)C=C1c1ccco1 was read as TDP1 block -1.9%.
For COc1ccccc1OCC(=O)NCC1CCCN(C(=O)c2ccccc2SC)C1 (stereo unspecified) the results were DT40 TDP1 CPT inconclusive, IL1B secr inh 14.2, Giardia killer -24.5, ELG1 DNA repair 14.6%, TDP1 cell noCPT 14.6µM* and TDP1 block 0.9%.
`N#C/C(=C(/O)CCl)c1nc(-c2ccccc2)cs1` gave DT40 TDP1 CPT 13µM*, IL1B secr inh -56.6*, Giardia killer -3.7, ELG1 DNA repair inconclusive, TDP1 cell noCPT 14.6µM* and TDP1 block 2.4%.
`COC(=O)c1ccccc1NC(=O)c1nc(S(=O)(=O)Cc2ccccc2)ncc1Cl` gave DT40 TDP1 CPT 2.91µM*, IL1B secr inh -15.8, Giardia killer 11.5, ELG1 DNA repair -13.1%, TDP1 cell noCPT 1.3µM* and TDP1 block 7.2%.
Screening O=C(COc1ccc(F)cc1Br)NCCCN1CCCC1=O returned DT40 TDP1 CPT -19.9%, IL1B secr inh -4.0, Giardia killer -8.2, ELG1 DNA repair 13.3%, TDP1 cell noCPT 17.8% and TDP1 block -0.5%.
`CC(=O)C[C@H]1c2cc(C(F)(F)F)ccc2S(=O)(=O)N1C1CCCCC1` gave DT40 TDP1 CPT 16.4µM*, IL1B secr inh inconclusive, Giardia killer 5.3 and TDP1 cell noCPT 20.6µM*.
